Compound activity as filed in PubChem BioAssay.
GPR7 antagonist = human neuropeptides B/W receptor 1 antagonism. P48145. GPR7-expressing cells, fluorescence antagonist assay. inhibition, % at 4.4 µM. 290,000 tested, 1.1% active. AID 1861; in the data active means inhibition above about 16%, passing the limit was not always enough;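 further: cells stimulated with the agonist NPW; 0% = agonist with vehicle and 100% = vehicle without agonist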
CHT inh = human CHT choline transport inhibition. Q9GZV3. CHT-expressing cells, membrane potential dye, choline response; hits give low values. B-score at 10 µM. 310,000 tested, 0.86% active. AID 488975;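 active means B-score over 3 SD under the library average, and starting fluorescence ratio not unusually high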;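 further: choline stimulus applied at its EC90 after an EC20 pre-addition; B-score computed on integrated fluorescence ratio after choline addition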
TMEM16A inh = blocks the mouse calcium-activated chloride channel TMEM16A. HEK293 TMEM16A/YFP iodide influx fluorescence, ionomycin. normalized B-score (activity score, 25-100; higher = stronger inhibition) at 10 µM. 310,000 tested, 1.2% active. AID 588511;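 active means ratio plate-corrected score three or more library SD toward inhibition, starting fluorescence score within five deviations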;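 further: score derived from kinetic fluorescence span divided by baseline fluorescence per well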
Target sequence (Q8BHY3 whole entry, looked up): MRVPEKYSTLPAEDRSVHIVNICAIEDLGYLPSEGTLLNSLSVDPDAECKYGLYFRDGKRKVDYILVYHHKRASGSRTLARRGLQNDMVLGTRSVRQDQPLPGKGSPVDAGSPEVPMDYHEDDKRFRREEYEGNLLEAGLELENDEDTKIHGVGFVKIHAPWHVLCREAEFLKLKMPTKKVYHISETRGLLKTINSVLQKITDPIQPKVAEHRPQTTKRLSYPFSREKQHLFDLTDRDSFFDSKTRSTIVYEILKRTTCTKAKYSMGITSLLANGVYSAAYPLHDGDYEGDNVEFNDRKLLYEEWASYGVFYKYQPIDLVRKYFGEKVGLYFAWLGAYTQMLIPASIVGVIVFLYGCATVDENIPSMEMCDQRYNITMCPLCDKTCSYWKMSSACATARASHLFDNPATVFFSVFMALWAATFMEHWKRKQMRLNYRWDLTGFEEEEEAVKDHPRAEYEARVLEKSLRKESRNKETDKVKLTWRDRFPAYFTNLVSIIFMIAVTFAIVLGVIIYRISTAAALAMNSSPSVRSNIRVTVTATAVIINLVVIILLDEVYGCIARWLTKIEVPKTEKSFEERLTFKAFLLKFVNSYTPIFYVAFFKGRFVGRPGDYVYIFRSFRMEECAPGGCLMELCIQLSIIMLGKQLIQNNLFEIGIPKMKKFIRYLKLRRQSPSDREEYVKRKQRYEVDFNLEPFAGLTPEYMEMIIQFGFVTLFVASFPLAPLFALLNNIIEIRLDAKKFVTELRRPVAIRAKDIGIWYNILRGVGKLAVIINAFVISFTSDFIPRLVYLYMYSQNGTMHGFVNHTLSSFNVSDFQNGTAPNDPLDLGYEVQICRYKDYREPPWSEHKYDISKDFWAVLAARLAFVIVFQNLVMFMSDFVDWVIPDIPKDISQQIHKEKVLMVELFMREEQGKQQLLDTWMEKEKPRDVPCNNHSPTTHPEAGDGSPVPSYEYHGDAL
Kir21 block = Kir2.1 (mouse) channel inhibition; B-score at 10 µM; P35561; 310,000 tested, 0.85% active; HEK293-Kir2.1, FluxOR thallium flux fluorescence; hits give low values;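 active means fluorescence ratio B-score at or below minus 3 SD of library scores, with starting-brightness B-score within 2 SD, cut at about -4.2 in these data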;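 further: channel flux triggered by added potassium and thallium sulfate stimulus; B-score of peak minus minimum fluorescence over baseline after thallium stimulus; more negative B-score means stronger Kir2.1 block with less thallium influx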
CHT PAM = allosterically activates the human high affinity choline transporter | Q9GZV3 | CHT-expressing cells, membrane potential dye, choline EC20; hits give high values; LV-AA mutant CHT in HEK293 cells | B-score at 10 µM | 310,000 tested, 0.49% active | AID 488977;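 active means initial fluorescence not abnormally high and integrated response B-score, plate-corrected, over 3 SD above library mean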
TMEM16A act = mouse TMEM16A channel activation, primary screen | Q8BHY3 | HEK293 TMEM16A/YFP-H148Q/I152L, iodide quench fluorescence; hits give low values | B-score at 10 µM | 340,000 tested, 0.3% active | AID 623877;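 active means fluorescence-ratio B-score plate-corrected deviation score at least 3 library SD below zero, with starting fluorescence score within 5 deviations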;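 further: channel opened by trigger with iodide after compound preincubation; score built on the fluorescence ratio of max minus min over baseline; more negative score means more quench and so TMEM16A activation or potentiation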
CHT act confirm = confirmation of human choline transporter (CHT) activators | shares compounds with CHT PAM | CHT-expressing cells, membrane potential dye fluorescence (FDSS); % of choline EC20–EC90 response window; HEK293 expressing CHT LV-AA mutant; choline added at its EC20 | activation, % at 10 µM | 2,500 tested, 91% active | AID 504833;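 active means primary screen active, with duplicate mean activation above negative control mean plus 3 SD, cut at about 11% in these data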
HEK293 MP dye = CHT activator counter-screen hit in parental HEK293 cells; shares compounds with CHT PAM; membrane potential dye fluorescence (FDSS); measured after EC20 choline addition; ratio readout change at 10 µM, hits read low; 2,500 tested, 62% active; AID 623908;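 active means duplicate-averaged ratio beyond 3 SD from buffer wells, up or down, though filed actives are nearly all decreases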
Starred values were filed as active, the others as inactive. The list is not random: actives were taken first. Their share in the collection is about 3.7%.

Results for Cc1ccc(OCCC(=O)OCC(=O)NC2CCS(=O)(=O)C2)cc1 (stereo unspecified) ?
CHT inh: inactive; TMEM16A inh: inactive; Kir21 block: 2.25; CHT PAM: inactive; TMEM16A act: inactive

How did CCN1CCN(c2nc3c(C)cccn3c(=O)c2/C=C(\C#N)C(=O)NC)CC1 do in these assays?
GPR7 antagonist: 2.8; CHT inh: inactive; TMEM16A inh: inactive; Kir21 block: 0.26; CHT PAM: 9.07*; TMEM16A act: inactive; CHT act confirm: 46.9*; HEK293 MP dye: -44.9*

How did CCNC(=S)N(Cc1c(C)noc1C)c1ccccc1 do in these assays?
GPR7 antagonist: 3.7; CHT inh: inactive; TMEM16A inh: inactive; Kir21 block: -3.55; CHT PAM: inactive; TMEM16A act: inactive

What do the screens show for `CCCCC(O)(CCCC)C(=O)NN(C(=O)c1cccnc1Cl)c1ccccc1`?
GPR7 antagonist: 14.5; CHT inh: inactive; TMEM16A inh: inactive; Kir21 block: 1.01; CHT PAM: inactive; TMEM16A act: inactive

Results for CCN(CC)CCCCNc1ncc2cc(-c3cc(OC)cc(OC)c3)c(NC(=O)NC(C)(C)C)nc2n1 ?
GPR7 antagonist: -1.5; CHT inh: inactive; TMEM16A inh: inactive; Kir21 block: 0.37; CHT PAM: 6.73*; TMEM16A act: inactive; CHT act confirm: 46.5*; HEK293 MP dye: -22.8*

How did Cc1nnc(C)c2c(C)n(-c3ccc4ncccc4c3)c(C)c12 do in these assays?
GPR7 antagonist: -9.3; CHT inh: inactive; TMEM16A inh: inactive; Kir21 block: 0.19; CHT PAM: inactive; TMEM16A act: inactive; CHT act confirm: 41.4*; HEK293 MP dye: -46.1*

Results for c1ccc2c(SCc3cn4ccccc4n3)nncc2c1 ?
GPR7 antagonist: -10.7; CHT inh: inactive; TMEM16A inh: inactive; Kir21 block: -0.54; CHT PAM: 7.69*; TMEM16A act: inactive; CHT act confirm: 39.0*; HEK293 MP dye: -37.4*

How did COc1ccc(-c2cc(C(=O)Nc3cc(C)nn3-c3ccccc3)no2)cc1OC do in these assays?
GPR7 antagonist: -10.7; CHT inh: inactive; TMEM16A inh: inactive; Kir21 block: 1.2; CHT PAM: inactive; TMEM16A act: inactive

Results for O=C(c1ccco1)n1c(=S)nc2ccccn21 ?
GPR7 antagonist: -9.5; CHT inh: inactive; TMEM16A inh: inactive; Kir21 block: 1.27; CHT PAM: inactive; TMEM16A act: inactive; CHT act confirm: 33.7*; HEK293 MP dye: -24.5*

How did c1ccc(Cn2c[n+](Cc3ccccc3)c3ccccc32)cc1 do in these assays?
GPR7 antagonist: -4.8; CHT inh: inactive; TMEM16A inh: inactive; Kir21 block: -3.42; CHT PAM: inactive; TMEM16A act: inactive; CHT act confirm: 45.5*; HEK293 MP dye: inactive

How did O=S(=O)(Nc1ccc2c(c1)OCO2)c1ccccc1 do in these assays?
GPR7 antagonist: -0.3; CHT inh: inactive; TMEM16A inh: inactive; Kir21 block: 1.42; CHT PAM: inactive; TMEM16A act: inactive

What do the screens show for `COc1ccccc1C(=O)Nc1ccc2c(c1)nc1n2CCN(C2CCCCC2)C1`?
GPR7 antagonist: 6.0; CHT inh: inactive; TMEM16A inh: inactive; Kir21 block: 1.27; CHT PAM: inactive; TMEM16A act: inactive

What do the screens show for `Cc1cc(NC(=O)c2ccc(Cl)c(S(=O)(=O)N3CCCCC3)c2)no1`?
GPR7 antagonist: 4.0; CHT inh: inactive; TMEM16A inh: inactive; Kir21 block: -0.34; CHT PAM: inactive; TMEM16A act: inactive

How did COc1ccc(OCC(=O)Nc2ccc(NC(=O)c3ccccc3Cl)c(OC)c2)cc1 do in these assays?
GPR7 antagonist: -7.3; CHT inh: inactive; TMEM16A inh: inactive; Kir21 block: 0.98; CHT PAM: inactive; TMEM16A act: inactive

What do the screens show for `COc1ccc(CCn2c(=N)c(C(=O)NC3CCCCC3)cc3c(=O)n4ccccc4nc32)cc1`?
GPR7 antagonist: 6.8; CHT inh: inactive; TMEM16A inh: inactive; Kir21 block: -1.04; CHT PAM: inactive; TMEM16A act: inactive; CHT act confirm: 42.7*; HEK293 MP dye: -48*

What do the screens show for `Brc1cc2ccccc2[n+](Cc2ccccc2)c1`?
CHT inh: inactive; TMEM16A inh: inactive; Kir21 block: -0.3; CHT PAM: 6.96*; TMEM16A act: inactive; CHT act confirm: 76.2*; HEK293 MP dye: -67.4*

How did COc1ccc(C2=NC(C)(C)Cc3cc(OC)c(OC)cc32)cc1 do in these assays?
GPR7 antagonist: -11.8; CHT inh: inactive; TMEM16A inh: inactive; Kir21 block: -0.54; CHT PAM: 8.28*; TMEM16A act: inactive; CHT act confirm: 66.8*; HEK293 MP dye: -84*

How did N#C/C(=C\c1c(N2CCOCC2)nc2ccccn2c1=O)C(=O)NC1CCS(=O)(=O)C1 (stereo unspecified) do in these assays?
GPR7 antagonist: -14.4; CHT inh: inactive; TMEM16A inh: inactive; Kir21 block: -0.59; CHT PAM: 9.63*; TMEM16A act: inactive; CHT act confirm: 10.0*; HEK293 MP dye: -54.1*

Results for COc1ccc(CN2CCNC(=O)C2CC(=O)N(C)Cc2nonc2C)c(F)c1 (stereo unspecified) ?
GPR7 antagonist: -14.9; CHT inh: inactive; TMEM16A inh: inactive; Kir21 block: -0.46; CHT PAM: inactive; TMEM16A act: inactive

Results for CCn1c(C)nc2cc(NC(=O)Nc3cccc(C(C)=O)c3)ccc21 ?
GPR7 antagonist: -12.6; CHT inh: inactive; TMEM16A inh: inactive; Kir21 block: -1.5; CHT PAM: inactive; TMEM16A act: inactive

What do the screens show for `COc1cc(OC)c(N(C)S(=O)(=O)c2cccc(C(=O)OCc3c(C)noc3C)c2)cc1Cl`?
GPR7 antagonist: 7.0; CHT inh: inactive; TMEM16A inh: inactive; Kir21 block: -1.71; CHT PAM: inactive; TMEM16A act: inactive

What do the screens show for `CCSc1nc2sc3c(c2c(=O)n1-c1ccccc1)CCN(C)C3`?
GPR7 antagonist: -4.3; CHT inh: inactive; TMEM16A inh: inactive; Kir21 block: 0.45; CHT PAM: inactive; TMEM16A act: inactive
